Among all 21,000 compounds or so, about 110 (0.52%) were called active.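 The calls were made as follows: active = most replicate scores above 10, or exactly half above 10 with mean activity above 10; inconclusive = mean activity below 10 while half the replicates exceed 10; inactive = most replicate scores below 10.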 The sample as a whole holds a higher share of actives than the screen did.
Experiment: inducers of caspase activity in MEF A1-2A-BIM cells, primary screen, A1 inhibitor project, cell-based, CaspaseGlo luminescence (AID 2241);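 also: effector caspase 3 and 7 activity cleaving a DEVD luciferin substrate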
Details: caspase-Glo luminescence, 3 h, hits give high values, percent of clofoctol signal, DMSO as zero, concentration not given here

Row | Structure (SMILES) | caspase activation
1 | CC1N=C(c2ccccc2)c2ccccc2N(CCCOc2ccc(F)cc2)C1=O (stereo not given) | -0.726% (inactive)
2 | CCN(CC)C(=O)c1ccc(N(Cc2ccccc2Cl)S(C)(=O)=O)cc1 | -0.556% (inactive)
3 | Cc1ccc(CSc2nnc(OC(=O)N(C)C)n2-c2cccc(Cl)c2)cc1 | -0.0343% (inactive)
4 | CN[C@@H]1C[C@H]2O[C@@](C)([C@@H]1OC)n1c3ccccc3c3c4c(c5c6ccccc6n2c5c31)C(=O)NC4 | 81% (active)
5 | C[C@H]1O[C@@H](O[C@H]2CC[C@]3(CO)C4CC[C@]5(C)[C@@H](C6=CC(=O)OC6)CC[C@]5(O)[C@@H]4CC[C@H]3C2)[C@H](O)[C@H](O)[C@@H]1O[C@@H]1O[C@H](CO)[C@@H](O)[C@H](O)[C@H]1O (stereo not given in full) | -0.142% (inactive)
